Assay results reported in PubChem BioAssay (EPA / NIEHS).
Results filed as inconclusive are left out. The source made the active and inactive calls. The calls were made as follows: active = hit-call score of the fitted dose curve at least 0.9, where 1 is the maximum; inconclusive = response in the unintended direction; inactive = score below 0.9.

Experiment: ATG_XTT_Cytotoxicity: Cytotoxicity Assessment in the Attagene TRANS-FACTORIAL HepG2 Assay (AID 2283584)
Outline: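 Transfect HepG2 with GAL4-UAS reporter units, dose compound, incubate 24 h, then measure viable cell number by XTT. Fit concentration response against DMSO baseline.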

| SMILES | outcome |
| --- | --- |
| Cc1ccc(C(C)C)cc1O | inactive |
| CSc1nnc(C(C)(C)C)c(=O)[nH]1 | inactive |
| C=C(C)C(=O)OCc1ccccc1 | inactive |
| Cc1ccc(C(=O)O)o1 | inactive |
| Cc1ccc2sc3cccc(C)c3c2c1 | inactive |
| CCCC[n+]1ccccc1 | inactive |
| C=O | inactive |
| CN1Cc2c(N)cccc2C(c2ccccc2)C1 (centres undefined) | inactive |
| CC1CCC(C(C)(C)O)CC1 (centres undefined) | inactive |
| CC1(C)[C@H](C(=O)OCc2cccc(Oc3ccccc3)c2)[C@@H]1C=C(Cl)Cl | inactive |
| Nc1cc(N)cc(C(=O)O)c1 | inactive |
| CCCC(=O)OCCC(C)CCC=C(C)C (centres undefined) | inactive |
| CCc1c(C)cc(N)c(CC)c1N | inactive |
| Cc1ccc(C=O)cc1 | inactive |
| Cc1c(Cl)c(=O)oc2cc(O)ccc12 | inactive |
| CC1COc2ccccc2N1C(=O)C(Cl)Cl (centres undefined) | inactive |
| CC(CCO)CCCC(C)(C)O (centres undefined) | inactive |

| SMILES | outcome |
| --- | --- |
| Nc1nc2ccc([N+](=O)[O-])cc2s1 | inactive |
| O=C1NC(=O)c2ccccc21 | inactive |
| Cc1cccc(C)c1[N+](=O)[O-] | inactive |
| COc1cc(C(C)(C)C)c(O)c(C(C)(C)C)c1 | inactive |
| O=c1oc(=O)c2cc3c(=O)oc(=O)c3cc12 | inactive |
| Cc1cccc(Nc2ccccc2C(=O)O)c1C | inactive |
| OCCOc1cccc(OCCO)c1 | inactive |
| c1ccc2sc(SN(C3CCCCC3)C3CCCCC3)nc2c1 | inactive |
| OC1C(O)C(O)C(O)C(O)C1O (centres undefined) | inactive |
| O=CCCc1ccccc1 | inactive |
| Nc1cc([N+](=O)[O-])ccc1Cl | inactive |
| COC(=O)C1=C(C)NC(C)=C(C(=O)OCCN(C)Cc2ccccc2)C1c1cccc([N+](=O)[O-])c1 (centres undefined) | inactive |
| Clc1sc(Cl)c(Cl)c1Cl | inactive |
| CC(c1cc2ccccc2s1)N(O)C(N)=O (centres undefined) | inactive |
| CC(CC(C)(C)C)CC(C)(C)CC(C)(C)C (centres undefined) | inactive |
| N#Cc1ccc(CC(=NNC(=O)Nc2ccc(OC(F)(F)F)cc2)c2cccc(C(F)(F)F)c2)cc1 | inactive |
| OCc1cccnc1 | inactive |
